Laboratory results as given in PubChem BioAssay (EPA / NIEHS).
Records with an inconclusive call do not appear. Calls of active or inactive are those of the source. The calls were made as follows: active = hit-call score of the fitted dose curve at least 0.9, where 1 is the maximum; inconclusive = response in the unintended direction; inactive = score below 0.9.

Target: human Vitamin D Receptor (VDR), VDR (gene 7421) (UniProt P11473)
Test: ATG_VDR_TRANS: Attagene TRANS-FACTORIAL HepG2 Assay for human Vitamin D Receptor (VDR) (AID 2283022)
Method in brief: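 HepG2 cells were transiently transfected with GAL4-UAS reporter units and a chimeric VDR-Gal4 construct, then dosed for 24 hours. Reporter mRNA was quantified by RT-PCR, fluorescent labeling, HpaI digestion and capillary electrophoresis; gain of signal analysed vs DMSO.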

human Vitamin D Receptor (VDR), VDR (gene 7421), sequence (P11473 whole entry, looked up): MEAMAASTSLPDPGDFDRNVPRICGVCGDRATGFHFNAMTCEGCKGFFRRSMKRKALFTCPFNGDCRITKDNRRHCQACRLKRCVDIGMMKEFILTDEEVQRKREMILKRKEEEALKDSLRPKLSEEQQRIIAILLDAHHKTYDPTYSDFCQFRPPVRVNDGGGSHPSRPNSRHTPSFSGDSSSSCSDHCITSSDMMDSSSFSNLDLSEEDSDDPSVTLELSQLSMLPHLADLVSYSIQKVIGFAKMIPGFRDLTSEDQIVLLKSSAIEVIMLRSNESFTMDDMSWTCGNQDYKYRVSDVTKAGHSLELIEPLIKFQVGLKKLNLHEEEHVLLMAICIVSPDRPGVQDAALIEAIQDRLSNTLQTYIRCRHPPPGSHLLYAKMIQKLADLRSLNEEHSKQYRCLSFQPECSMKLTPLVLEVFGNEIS

Compound | outcome
CCc1ccccc1N | inactive
CCC(C)c1cccc(C(C)CC)c1O (stereo not drawn) | inactive
COS(=O)(=O)c1ccc(C)cc1 | inactive
CC(=[OH+])/C=C(/C)[O-].CC(=[OH+])/C=C(/C)[O-].CC(=[OH+])/C=C(/C)[O-].[Al] | inactive
COc1cccc(C=O)c1 | inactive
CCOP(=O)(CN(CCO)CCO)OCC | inactive
Clc1ccc(C2(Cn3cncn3)CC(Br)CO2)c(Cl)c1 (stereo not drawn) | inactive
c1ccc(N=NNc2ccccc2)cc1 | inactive
CCCCCCCCSC(=O)Oc1cc(Cl)nnc1-c1ccccc1 | inactive
CCC(=O)c1ccccc1 | inactive
CC(=O)C=C(C)C | inactive
CC(C)C1CCC(Cc2ccc(Cl)cc2)C1(O)Cn1cncn1 (stereo not drawn) | inactive
Cc1ccc(N)cc1Cl | inactive
